According to the supplement of paper PMC12494721:
Counter-ions that a name gives are not always drawn.

How the values were obtained:
Conditions in all cases: incubation time: 27 h, anaerobic, 37 °C;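 for the amine columns active = adjusted P below 0.05 in both replicates with a change the same way and a mean fold change under 0.8 or over 1.25; inactive = the rest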
[1] = test system: Clostridium sporogenes DSM 1664; assay: growth (OD595) fold change vs plate DMSO controls (fold change (ratio)); higher = more growth
In short: (§1)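 Each value is the mean of 2 biological replicates, and fold changes above 1.5 were set to NA. The underlying readings were taken at 595 nm from shaken anaerobic mGAM cultures in 96-well plates after 27 h at 37 °C. They were blank-subtracted, corrected for compound background using 20 µM compound solutions in water, and converted to OD with a calibration factor of 5. Growth is the fold change relative to the median of the plate DMSO controls.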

Escherichia coli IAI1 [2] = assay: as above
In short: as §1

[3] = test system: Klebsiella aerogenes DSM 30053; assay: as above
In short: as §1

[4] = test system: Ruminococcus gnavus DSM 108212; assay: as above
In short: as §1

[5] = test system: Klebsiella aerogenes DSM 30053; assay: fold change of Histamine concentration vs plate DMSO controls (fold change (ratio)); higher = more amine produced, active = hit call of the paper (significant change in both replicates, either direction)
In short: (§2)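 Using LC–triple-quadrupole MS with dynamic MRM, amines were quantified against external calibration curves and corrected for drift within each batch. Samples were whole anaerobic mGAM cultures of four gut strains, grown 27 h at 37 °C from OD 0.1 before 1:1 dilution, extracted with cold acetonitrile/methanol containing 0.1% formic acid and centrifuged. Compounds were present at 20 µM final (sweeteners at 50 µM final). The numbers are fold changes versus plate DMSO controls, each the mean of 2 biological replicates.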

[6] = test system: Clostridium sporogenes DSM 1664; assay: fold change of Tryptamine concentration vs plate DMSO controls (fold change (ratio)); higher = more amine produced, active = hit call of the paper (significant change in both replicates, either direction)
In short: as §2

[7] = test system: Ruminococcus gnavus DSM 108212; assay: as above
In short: as §2

Escherichia coli IAI1 [8] = assay: fold change of Putrescine concentration vs plate DMSO controls (fold change (ratio)); higher = more amine produced, active = hit call of the paper (significant change in both replicates, either direction)
In short: as §2

[9] = test system: Klebsiella aerogenes DSM 30053; assay: as above
In short: as §2

Escherichia coli IAI1 [10] = assay: fold change of Cadaverine concentration vs plate DMSO controls (fold change (ratio)); higher = more amine produced, active = hit call of the paper (significant change in both replicates, either direction)
In short: as §2

[11] = test system: Klebsiella aerogenes DSM 30053; assay: as above
In short: as §2

[12] = test system: Ruminococcus gnavus DSM 108212; assay: fold change of 2-Phenylethylamine concentration vs plate DMSO controls (fold change (ratio)); higher = more amine produced, active = hit call of the paper (significant change in both replicates, either direction)
In short: as §2

Compound	growth [1]	growth (Escherichia coli IAI1 [2])	growth [3]	growth [4]	fold change of Histamine concentration [5]	fold change of Tryptamine concentration [6]	fold change of Tryptamine concentration [7]	fold change of Putrescine concentration (Escherichia coli IAI1 [8])	fold change of Putrescine concentration [9]	fold change of Cadaverine concentration (Escherichia coli IAI1 [10])	fold change of Cadaverine concentration [11]	fold change of 2-Phenylethylamine concentration [12]
CC[N+]1(CC)CCC(=C(c2ccccc2)c2ccccc2)C1C (centres undefined) [Prifinium Bromide] (20 µM)	1.1	1.08	1.04	0.925	0.982 (inactive)	1.02 (inactive)	0.907 (inactive)	1.07 (inactive)	1 (inactive)	0.989 (inactive)	1.01 (inactive)	0.85 (inactive)
C=C1/C(=C\C=C2/CCC[C@]3(C)[C@@H]([C@H](C)/C=C/[C@@H](O)C4CC4)CC[C@@H]23)C[C@@H](O)C[C@@H]1O [Calcipotriene] (20 µM)	1.07	0.96	1.02	1.3	1.02 (inactive)	0.952 (inactive)	1.01 (inactive)	1.01 (inactive)	1.01 (inactive)	0.969 (inactive)	1 (inactive)	0.981 (inactive)
CCN(CC)CCOCCOC(=O)C(CC)(CC)c1ccccc1 [Oxeladin citrate] (20 µM)	1.05	0.997	1	1.01	0.957 (inactive)	1.01 (inactive)	0.889 (inactive)	1.01 (inactive)	1.02 (inactive)	1.01 (inactive)	0.994 (inactive)	0.865 (inactive)
CN1CCCN=C1/C=C/c1cccc(O)c1 [Oxantel pamoate] (20 µM)	1.1	1.04	1.03	0.853	0.924 (inactive)	1.05 (inactive)	1.06 (inactive)	1.03 (inactive)	0.967 (inactive)	1.01 (inactive)	1.01 (inactive)	1.08 (inactive)
Cn1cnc([N+](=O)[O-])c1Sc1ncnc2[nH]cnc12 [Azathioprine] (20 µM)	1.11	1.03	0.993	1.49	0.991 (inactive)	1.04 (inactive)	0.965 (inactive)	0.977 (inactive)	0.99 (inactive)	0.974 (inactive)	0.992 (inactive)	0.984 (inactive)
COc1cc2/c(=N/c3ccc(Br)cc3F)nc[nH]c2cc1OCC1CCN(C)CC1 [Vandetanib] (20 µM)	1.15	1.07	1.06	0.995	1.01 (inactive)	1.04 (inactive)	1.11 (inactive)	0.989 (inactive)	0.907 (inactive)	0.992 (inactive)	1.1 (inactive)	1.14 (inactive)
NC1CCN(c2nc3c(cc2F)c(=O)c(C(=O)O)cn3-c2ccc(F)cc2F)C1 (centres undefined) [Tosufloxacin hydrochloride] (20 µM)	0.0344	0.0566	0.173	1.45	0.0712 (active)	0.0441 (active)	0.532 (active)	0.811 (inactive)	0.642 (active)	0.192 (active)	0.978 (inactive)	0.615 (active)
CN(C)CCOC(c1ccccc1)c1ccccc1.Cn1c(=O)c2[nH]c(Cl)nc2n(C)c1=O [Dimenhydrinate] (20 µM)	0.99	0.985	0.954	1.06	1.05 (inactive)	1.02 (inactive)	1.02 (inactive)	0.995 (inactive)	1.01 (inactive)	0.985 (inactive)	0.985 (inactive)	1.03 (inactive)
COc1ccc([C@@H]2CC(=O)c3c(O)cc(O[C@@H]4O[C@H](CO[C@@H]5O[C@@H](C)[C@H](O)[C@@H](O)[C@H]5O)[C@@H](O)[C@H](O)[C@H]4O)cc3O2)cc1O [Hesperidin] (20 µM)	1.12	1.05	1.06	0.984	0.921 (inactive)	1.26 (active)	1.01 (inactive)	1.01 (inactive)	0.934 (inactive)	0.986 (inactive)	1.02 (inactive)	0.982 (inactive)
C[C@]12CC[C@@H]3c4ccc(O)cc4CC[C@H]3[C@@H]1CC[C@@H]2O [Estradiol-17 beta] (20 µM)	1.22	1.01	1.14	1.17	1.03 (inactive)	0.984 (inactive)	1.04 (inactive)	0.989 (inactive)	1 (inactive)	1 (inactive)	1 (inactive)	1.04 (inactive)
COc1ccc2c(c1)N(C[C@H](C)CN(C)C)c1ccccc1S2 [Methotrimeprazine maleate salt] (20 µM)	1.03	1.12	1	1.05	1.01 (inactive)	1.07 (inactive)	1.02 (inactive)	1.19 (inactive)	1.01 (inactive)	0.995 (inactive)	1.02 (inactive)	1.11 (inactive)
CCCCCNC(=N)N/N=C/c1c[nH]c2ccc(OC)cc12 [Tegaserod maleate] (20 µM)	0.905	1.01	1	1.08	0.983 (inactive)	0.923 (inactive)	0.791 (inactive)	0.992 (inactive)	0.997 (inactive)	1.04 (inactive)	1 (inactive)	0.994 (inactive)
